# In the library only some 21% were active in any assay of this set; here they are far more common.
# FBPA Giardia inh = qHTS Assay for Inhibitors of Fructose-1,6-bisphosphate Aldolase from Giardia Lamblia | A8B2U2 | purified Giardia FBPA | Potency, µM (series often up to 59.6 µM), usual class: inhibitors | hit rate 0.71% among 290,000 | AID 2451, 2010; also: nearly all actives have a fitted effect of over 55% in size
# Target sequence (A8B2U2 whole entry, looked up): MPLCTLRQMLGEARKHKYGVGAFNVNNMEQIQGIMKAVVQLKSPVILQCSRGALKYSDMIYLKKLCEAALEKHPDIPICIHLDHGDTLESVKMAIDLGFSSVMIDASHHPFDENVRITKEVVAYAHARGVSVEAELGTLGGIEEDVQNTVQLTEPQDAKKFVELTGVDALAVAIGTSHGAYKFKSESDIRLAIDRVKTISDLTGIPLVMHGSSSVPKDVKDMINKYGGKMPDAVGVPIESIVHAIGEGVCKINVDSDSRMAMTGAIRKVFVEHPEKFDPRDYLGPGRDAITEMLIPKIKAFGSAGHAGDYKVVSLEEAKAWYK
#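 Giardia FBPA (40 nM reagent) was preincubated 10 min at RT with compound (up to 57.5 uM final), then substrate plus GAPDH/TPI/NAD/arsenate coupling system with diaphorase/resazurin was added; resorufin fluorescence (525/598 nm) was read after 20 min.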
# Pf growth 96h = Primary qHTS for delayed death inhibitors of the malarial parasite plastid, 96 hour incubation | AID 504834, 2011 | P. falciparum luciferase reporter growth, 96 h | hit rate 6.9% among 320,000 | Potency, µM (titrated, usually from 28.7 µM), hits mostly inhibitors
#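 Infected RBCs, 2% Hct / 0.05% parasitemia final; luciferase-reporter P. falciparum; cpd 96 h, 37 C, 5% CO2; luciferase detection reagent; luminescence.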
# Cycloheximide cs = Cycloheximide Counterscreen for Small Molecule Inhibitors of Shiga Toxin; max response, %; cell reporter, cycloheximide protein synthesis inhibition counterscreen; hit rate 12% among 300,000; in the data active = max response mostly above about 13%, no sharp cut-off; inactive = mostly below about 14%; also: read at 38.3 µM for the half of the compounds with a filed dose
# Shiga inhibitor = A qHTS for Small Molecule Inhibitors of Shiga Toxin; inhibition, % at 38.7 µM; Vero cells, Shiga toxin protein synthesis inhibition reporter; AID 2315, 2010; hit rate 9.2% among 290,000; in the data active = inhibition mostly above about 28%, no sharp cut-off; inactive = mostly below about 43%
# Pf growth 48h = Primary qHTS for delayed death inhibitors of the malarial parasite plastid, 48 hour incubation. P. falciparum luciferase growth in erythrocytes, 48 h. Potency, µM (highest dose often 28.7 µM), actives largely listed as inhibitors. hit rate 5.9% among 310,000
#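 Read-out is firefly luciferase luminescence from an integrated reporter in P. falciparum, so falling signal marks reduced parasite growth. Infected erythrocytes were at 2% hematocrit and 0.1% parasitemia (final) in Albumax-supplemented RPMI 1640.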
# NS1 inh = qHTS Assay for Inhibitors of Influenza NS1 Protein Function. Potency, µM (series often up to 46.1 µM). hit rate 0.4% among 270,000. AID 2326, 2010; calls by dose curve; also: actives are rising curves; nearly all actives have a fitted effect of over 50% in size
#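 OD600 was taken as the measure of yeast growth restored by compound in an NS1-expressing S. cerevisiae strain. Cells had been washed out of glucose medium and diluted 1:100 into galactose -URA medium, pH 6.0.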
# A number is an active result; . = inactive; ? = inconclusive; / = not tested or not shown; ! = not active in a repeat; [ ] = dose if it differs, or a comment. Unless noted, calls follow the shape of the dose curve; as a rule, active = well fitted curve in the direction sought with a large enough effect; inconclusive = small, poorly fitted or top-dose-only effect, or another doubt; inactive = no such curve, though single readings can be large; an effect the other way counts as inactive or inconclusive.
SMILES,FBPA Giardia inh,Pf growth 96h,Cycloheximide cs,Shiga inhibitor,Pf growth 48h,NS1 inh
Cc1oc(C(C)(C)C)cc1-c1cc(NC(=O)c2ccc([N+](=O)[O-])cc2)n[nH]1,.,2.33µM,.,.,1.85µM,.
COc1cc(CN2CC=C(c3ccc(F)cc3)CC2)cc(OC)c1,.,.,.,.,.,.
COc1ccc(CN(C)Cc2cc(=O)oc3cc(C)c(C(C)C)cc23)cc1OC,.,?,.,.,?,.
Cc1ccc2oc(=O)c3cc(C(=O)NCCCN4CCCC(C)C4)sc3c2c1 (stereo not drawn),/,.,.,.,4.1µM,.
CN1C(C(=O)Nc2cccc(O)c2)=CC(c2ccco2)=NS1(=O)=O,.,.,10,.,.,.
CCOc1ccc(-c2csc(NC(=O)c3ccco3)n2)cc1,.,10µM,39,.,.,.
O=C(NCc1cccnc1)c1cc(-c2ccccc2)on1,.,?,40,.,.,.
C[N+]1(CC#CC(O)(c2ccccc2)c2ccccc2)CCCC1,.,5.22µM,.,.,?,.
CCOC(=O)/C=C1\Nc2ccccc2OC1=O,.,?,20.9,.,?,.
CCCC(=O)Nc1nnc(/C=C/c2ccc(OC)cc2)s1,.,.,19,.,.,.
Cc1cc(-c2nnc(SCC(=O)Nc3ccccn3)o2)no1,.,.,.,.,.,/
CN1CCN(C2=Cc3ccccc3Sc3cc(F)c(Cl)cc32)CC1,.,?,.,.,5.2µM,.
COc1ccc(/C=N/n2c(-c3ccco3)nc3ccccc3c2=O)cc1,.,?,.,45.3,.,.
COc1cc(CN(C)Cc2cc(=O)oc3cc(C)c(Cl)cc23)ccc1OC(F)F,.,?,.,50,?,.
CCN1CCN(CCCNC(=O)c2ccc(/C=C3/Oc4ccccc4N(Cc4cccc(C)c4)C3=O)cc2)CC1,/,?,.,.,?,.
O=C(NCc1ccc(F)cc1)c1c2c(nc3ccccc13)CCC2,.,.,.,.,.,/
Cc1ccc(CN2CCN(c3ccccc3)CC2)o1,?,.,.,.,.,.
COc1ccc(C(=O)Nc2ccc3ccccc3c2)cc1,.,.,.,.,.,.
Cc1ccc(Oc2ccc(-c3nc(N)nc(N)n3)cc2)cc1,.,.,12.3,.,.,.
O=C(c1cccc(Oc2ccc([N+](=O)[O-])cc2Cl)c1)N1CCOCC1,/,?,.,.,.,.
COc1cccc(C(=O)N2CCN(C(=O)C3CC3)CC2)c1,.,11.7µM,.,.,.,.
CN(C)c1ccc(-c2nnc(-c3ccccc3F)o2)cc1,.,.,28,59,.,.
CS(=N)(=O)CC[C@@H](N)C(=O)O (stereo partly drawn),.,/,/,/,/,/
COc1ccc(C(C(=O)NC(C)(C)C)N(C(=O)CCC(=O)Nc2cc(C)on2)c2ccccc2F)cc1 (stereo not drawn),.,.,.,.,?,.
CCOc1cc(C(=O)Oc2cc(C)[nH]c(=O)c2[N+](=O)[O-])cc(OCC)c1OCC,/,?,.,.,.,.
SMILES,FBPA Giardia inh,Pf growth 96h,Cycloheximide cs,Shiga inhibitor,Pf growth 48h,NS1 inh
O=c1c2c3c(sc2nc2n1CCCS2)CCCC3,.,.,42,.,.,.
Cc1ccc(N2C(=O)[C@@H]3[C@H](C2=O)C2c4ccccc4C=CN2[C@@H]3C(=O)c2ccco2)cc1 (stereo partly drawn),?,.,.,29.0,?,?
C=CCOC(=O)C1=C(C)NC(SCC(N)=O)=C(C#N)C1c1cccs1 (stereo not drawn),.,?,.,.,.,.
CC(SC1=NCCS1)C(=O)Nc1nnc(-c2ccc(Br)cc2)s1 (stereo not drawn),.,?,21,38,.,.
O=C(NCc1ccccc1)C12CC3CC(CC(Br)(C3)C1)C2,.,.,.,.,.,.
CCNc1nc2c(c(=O)n(Cc3ccccc3)c(=O)n2C)n1Cc1ccccc1,.,.,.,.,10.4µM,.
Clc1cccc(CN2CCN(Cc3nc(CCc4ccccc4)no3)CC2)c1,.,?,.,.,.,.
CN1C(=O)c2ccccc2N(C)C1c1ccc2c(c1)OCO2 (stereo not drawn),.,.,.,.,10µM,.
CCN(CC)S(=O)(=O)c1ccc(N2CCOCC2)c(NC(=O)COc2ccccc2C#N)c1,.,?,.,.,11.7µM,.
O=C(COc1ccccc1)NC(=S)Nc1ccc(Br)cn1,.,?,.,.,?,.
CCCOC(=O)c1c(N)sc2c1CCC2,.,?,.,.,.,.
CC(=O)Nc1ccc(S(=O)(=O)N(C)CC(=O)OCC(=O)c2ccc3c(c2)NC(=O)CO3)cc1,/,.,/,/,.,/
COC(=O)C1=C[C@@H](C(=O)OC)[C@H]2C3=C(C(=O)[C@@]2(C)NC(=O)c2ccccc2)[C@H](C)C(C(=O)OC)=C(C(=O)OC)[C@@H]3C1,.,/,.,.,/,/
CC(=O)Nc1ccc(S(=O)(=O)N2CCN=C2SCc2ccc(C)cc2)cc1,/,.,50,88,.,.
C[C@@]12C=CC(=O)C=C1CCC1C3CC(O)[C@@](O)(C(=O)CO)[C@]3(C)CC(O)[C@]12F (stereo partly drawn),.,.,/,/,.,/
O=C(NCCc1c[nH]c2ccccc12)c1ccc(F)cc1F,.,.,25,116,.,.
CC(=O)Nc1cccc(Oc2nc(-c3ccccn3)nc3ccccc23)c1,.,?,14.6,.,?,.
O=C(NCc1cc(C(F)(F)F)cc(C(F)(F)F)c1)C1CC(c2cccc([N+](=O)[O-])c2)=NO1 (stereo not drawn),.,?,.,.,.,.
O=C(NCCc1ccc2c(c1)OCCO2)c1cccc(F)c1,.,.,51,43,.,.
CS(=O)(=O)Nc1cccc(-c2ccc3ncnc(NCCN4CCOCC4)c3c2)c1,.,/,/,/,/,/
Nc1ccc2c(c1)nc(Cc1ccccc1)n2CCO,.,.,.,.,.,.
O=S(=O)(c1ccccc1)N1CCC2(CCCN(C(c3ccccc3)c3ccccc3)C2)CC1,.,/,/,/,/,/
COc1ccc(CN2CCC3C=CCC(C(=O)O)C3C2=O)cc1OC (stereo not drawn),.,/,.,.,/,/
CCCCCCCCNC(C)C(O)c1ccc(SC(C)C)cc1 (stereo not drawn),.,0.928µM!,.,.,1.85µM,.

# Compound activity from PubChem.
